Compounds without any hit were thinned out: in the full panel of roughly 83,000, 20% have a hit.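 Cells were grown in 96-well plates and exposed to the test compound at a single concentration for 48 hours; results are reported as percent growth, with values below 10 considered active.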 Activity calls are given as the source filed them.
Columns and labels:
Experiment in all cases: NCI-60 one-dose screen, 48 h (100 = growth as untreated, 0 = no growth, -100 = all killed)
Details in all cases: 10 µM unless noted
[1] = system: DU-145 prostate
[2] = system: K-562 leukemia
[3] = system: MALME-3M melanoma
[4] = system: MDA-MB-231 breast
[5] = system: RXF 393 renal
[6] = system: SF-268 CNS
[7] = system: SF-295 CNS
[8] = system: SF-539 CNS
[9] = system: UACC-257 melanoma
[10] = system: M14 melanoma

With CCC1(C(N)=O)CC2C=CC1CC2 (stereo not given) the growth [1] was 116% (inactive), the growth [2] was 113% (inactive) and the growth [3] was 113% (inactive). For the same molecule, the growth [4] was 97.8% (inactive), the growth [5] was 108% (inactive) and the growth [6] was 110% (inactive). For the same molecule, the growth [7] was 102% (inactive), the growth [8] was 102% (inactive) and the growth [9] was 77.1% (inactive). The growth [10] was 91.4% (inactive).
In the case of O=c1cc(Cl)[nH]c(=O)[nH]1, the growth [1] was 107% (inactive), the growth [2] was 104% (inactive) and the growth [3] was 112% (inactive). For the same molecule, the growth [4] was 111% (inactive), the growth [5] was 101% (inactive) and the growth [6] was 101% (inactive). For the same molecule, the growth [7] was 101% (inactive), the growth [8] was 105% (inactive) and the growth [9] was 89.1% (inactive). For the same molecule, the growth [10] was 97.6% (inactive).
With COc1ccc(Cl)cc1NC(=O)c1cc2c(n1C)-c1nc(NC(=O)C(C)(C)C)sc1CC2 the growth [1] was 98.6% (inactive), the growth [2] was 92.2% (inactive) and the growth [3] was 106% (inactive). The growth [4] was 91.9% (inactive), the growth [5] was 97.5% (inactive) and the growth [6] was 95.5% (inactive). The growth [7] was 87.8% (inactive), the growth [8] was 98.9% (inactive) and the growth [9] was 90.9% (inactive). For the same molecule, the growth [10] was 88.2% (inactive).
For O=C(Nc1ccc(-n2cc(-c3ccncc3)c(-c3ccc(O)c(Cl)c3)n2)cc1)c1cc(Cl)cc(Cl)c1, the growth [1] was 38.9% (inactive), the growth [2] was 11.5% (inactive) and the growth [3] was 34% (inactive). For the same molecule, the growth [4] was -54.1% (active), the growth [5] was -80.2% (active) and the growth [6] was 49.4% (inactive). The growth [7] was -11.1% (active), the growth [8] was 12.8% (inactive) and the growth [9] was 66.9% (inactive). For the same molecule, the growth [10] was -40.4% (active).
In the case of COc1ccc(-c2ccc(NC(=O)Nc3ccc(Cl)c(C(F)(F)F)c3)c(C)n2)cc1, the growth [1] was 54.5% (inactive), the growth [2] was 16.7% (inactive) and the growth [3] was 82.6% (inactive). The growth [4] was 85% (inactive), the growth [5] was 81.4% (inactive) and the growth [6] was 73.7% (inactive). For the same molecule, the growth [7] was 47% (inactive), the growth [8] was 81.3% (inactive) and the growth [9] was 57.1% (inactive). The growth [10] was 31.9% (inactive).
With COc1cc(/C=C\c2cc(/C=C\c3ccc(O)c(OC)c3)n(C(=O)CNc3ccccc3OC)n2)ccc1O the growth [1] was 95.3% (inactive), the growth [2] was 19.4% (inactive) and the growth [3] was 47.9% (inactive). For the same molecule, the growth [4] was 87% (inactive), the growth [5] was 90.2% (inactive) and the growth [6] was 58.9% (inactive). For the same molecule, the growth [7] was 85.1% (inactive), the growth [8] was 42% (inactive) and the growth [9] was 85.5% (inactive). The growth [10] was 35.4% (inactive).
COCCNC(C(=O)c1ccccc1)c1ccccc1 (stereo not given) was tested, and the growth [1] was 107% (inactive), the growth [2] was 103% (inactive) and the growth [3] was 102% (inactive). For the same molecule, the growth [4] was 102% (inactive), the growth [5] was 101% (inactive) and the growth [6] was 94.3% (inactive). The growth [7] was 98% (inactive), the growth [8] was 99.7% (inactive) and the growth [9] was 97.6% (inactive). The growth [10] was 100% (inactive).
For COc1ccc(Cl)cc1NC(=O)c1cc2c(n1C)-c1nc(NC(=O)C(C)C)sc1CC2, the growth [1] was 83.5% (inactive), the growth [2] was 79.8% (inactive) and the growth [3] was 99.3% (inactive). The growth [4] was 30.5% (inactive), the growth [5] was 101% (inactive) and the growth [6] was 71.2% (inactive). The growth [7] was 92.5% (inactive), the growth [8] was -27.9% (active) and the growth [9] was 88% (inactive). The growth [10] was 84.8% (inactive).
In the case of C/C(=N\N=C1/SCC(=O)N1c1ccccc1)c1ccco1, the growth [1] was 119% (inactive), the growth [2] was 96.4% (inactive) and the growth [3] was 82.1% (inactive). For the same molecule, the growth [4] was 93.2% (inactive), the growth [5] was 112% (inactive) and the growth [6] was 91.6% (inactive). For the same molecule, the growth [7] was 98.3% (inactive), the growth [8] was 118% (inactive) and the growth [9] was 118% (inactive). The growth [10] was 176% (inactive).
In the case of O=C(Nc1ccc(-n2ccc3c(NC(=O)c4ccccc4)nccc32)cc1)Nc1ccc(Cl)c(Cl)c1, the growth [1] was -32.6% (active), the growth [2] was -27.3% (active) and the growth [3] was -46.9% (active). The growth [4] was -65.2% (active), the growth [5] was -93.9% (active) and the growth [6] was 1.8% (active). The growth [7] was -67% (active), the growth [8] was -58.6% (active) and the growth [9] was -69% (active). For the same molecule, the growth [10] was -69.8% (active).
For O=c1c2ccccc2[nH]n1Cc1ccc2c(c1)OCO2, the growth [1] was 112% (inactive), the growth [2] was 95.9% (inactive) and the growth [3] was 100% (inactive). The growth [4] was 114% (inactive), the growth [5] was 103% (inactive) and the growth [6] was 101% (inactive). For the same molecule, the growth [7] was 104% (inactive), the growth [8] was 98.1% (inactive) and the growth [9] was 97% (inactive). For the same molecule, the growth [10] was 104% (inactive).
With Nc1ncnc2c1c(-c1ccc(Oc3ccccc3)cc1)nn2C[C@@H]1SSC[C@H]1O the growth [1] was 33.4% (inactive), the growth [2] was 7.7% (active) and the growth [3] was 7.28% (active). The growth [4] was 42.6% (inactive), the growth [5] was -9.3% (active) and the growth [6] was 29.3% (inactive). The growth [7] was 24.2% (inactive), the growth [8] was 15.3% (inactive) and the growth [9] was 36.8% (inactive). For the same molecule, the growth [10] was -13.8% (active).
For Nn1c(SCC(=O)Nc2cc(Cl)c(Cl)cc2Cl)nnc1-c1cc(F)c(Cl)cc1Cl, the growth [1] was 113% (inactive), the growth [2] was 90.2% (inactive) and the growth [3] was 121% (inactive). The growth [4] was 127% (inactive), the growth [5] was 151% (inactive) and the growth [6] was 110% (inactive). For the same molecule, the growth [7] was 109% (inactive), the growth [8] was 108% (inactive) and the growth [9] was 108% (inactive). For the same molecule, the growth [10] was 96.7% (inactive).
In the case of COC(=O)c1oc2c(C(C)=O)c(OCCN3CCCCC3)ccc2c1C, the growth [1] was 117% (inactive), the growth [2] was 89.4% (inactive) and the growth [3] was 40.9% (inactive). The growth [4] was 87.2% (inactive), the growth [5] was 124% (inactive) and the growth [6] was 95.4% (inactive). The growth [7] was 99.4% (inactive), the growth [8] was 116% (inactive) and the growth [9] was 112% (inactive). For the same molecule, the growth [10] was 111% (inactive).
With Cc1cccc(CC(=O)c2ccccc2)n1 the growth [1] was 100% (inactive), the growth [2] was 81.8% (inactive) and the growth [3] was 92.1% (inactive). For the same molecule, the growth [4] was 89% (inactive), the growth [5] was 91% (inactive) and the growth [6] was 95.5% (inactive). For the same molecule, the growth [7] was 85.4% (inactive), the growth [8] was 96.8% (inactive) and the growth [9] was 92.7% (inactive). For the same molecule, the growth [10] was 85.5% (inactive).
In the case of Cc1c(Cl)ccc2c(C(=O)Cl)cc(-c3ccccc3)nc12, the growth [1] was 101% (inactive), the growth [2] was 97.1% (inactive) and the growth [3] was 104% (inactive). The growth [4] was 97% (inactive), the growth [5] was 110% (inactive) and the growth [6] was 102% (inactive). The growth [7] was 94.7% (inactive), the growth [8] was 100% (inactive) and the growth [9] was 87.9% (inactive). For the same molecule, the growth [10] was 98.1% (inactive).
O=C(/C=C/c1ccccc1)Oc1ccc(/C=C/c2cc(OC(=O)/C=C/c3ccccc3)cc(OC(=O)/C=C/c3ccccc3)c2)cc1 was tested, and the growth [1] was 104% (inactive), the growth [2] was 94.8% (inactive) and the growth [3] was 91.2% (inactive). The growth [4] was 104% (inactive), the growth [5] was 114% (inactive) and the growth [6] was 99.5% (inactive). For the same molecule, the growth [7] was 101% (inactive), the growth [8] was 91.8% (inactive) and the growth [9] was 81.7% (inactive). The growth [10] was 100% (inactive).
In the case of COc1ccc(-c2nnc(SCC(=O)Nc3ccc(C(=O)/C=C/c4ccc(OC)c(OC)c4)cc3)o2)cc1, the growth [1] was 93.7% (inactive), the growth [2] was 61.7% (inactive) and the growth [3] was 100% (inactive). For the same molecule, the growth [4] was 96.6% (inactive), the growth [5] was 104% (inactive) and the growth [6] was 98.2% (inactive). For the same molecule, the growth [7] was 96.5% (inactive), the growth [8] was 96% (inactive) and the growth [9] was 73.7% (inactive). The growth [10] was 105% (inactive).
For COc1cc(-c2nc(N)n(CC(=O)Nc3ccc(/C(C)=N\O)cc3)n2)cc(OC)c1OC, the growth [1] was 108% (inactive), the growth [2] was 96.1% (inactive) and the growth [3] was 96.7% (inactive). The growth [4] was 103% (inactive), the growth [5] was 105% (inactive) and the growth [6] was 93.5% (inactive). The growth [7] was 101% (inactive), the growth [8] was 97.1% (inactive) and the growth [9] was 63.7% (inactive). For the same molecule, the growth [10] was 101% (inactive).
With Nc1nccc2c1ccn2-c1ccc(NC(=O)c2ccc(N3CCOCC3)c(C(F)(F)F)c2)cc1 the growth [1] was 48.3% (inactive), the growth [2] was 1.22% (active) and the growth [3] was -18.1% (active). The growth [4] was -3.15% (active), the growth [5] was -77.4% (active) and the growth [6] was 18.2% (inactive). For the same molecule, the growth [7] was -59.6% (active), the growth [8] was 7.48% (active) and the growth [9] was 32.7% (inactive). For the same molecule, the growth [10] was -61.8% (active).
CS(=O)(=O)Nc1cccc(-c2ccc3ncnc(Nc4cncc(Cl)c4)c3c2)c1 was tested, and the growth [1] was 38.6% (inactive), the growth [2] was 16.9% (inactive) and the growth [3] was 40.3% (inactive). For the same molecule, the growth [4] was 1.39% (active), the growth [5] was 19.8% (inactive) and the growth [6] was 42.4% (inactive). The growth [7] was -17.7% (active), the growth [8] was 2.94% (active) and the growth [9] was 49.7% (inactive). The growth [10] was 16.8% (inactive).
For O=C(Nc1ccc(-n2ccc3c(NC(=O)c4ccccc4)ncnc32)cc1)Nc1cccc(Cl)c1Cl, the growth [1] was 1.29% (active), the growth [2] was 12.5% (inactive) and the growth [3] was 2.21% (active). The growth [4] was -9.33% (active), the growth [5] was -76.1% (active) and the growth [6] was -26.8% (active). The growth [7] was -47.9% (active), the growth [8] was -10.4% (active) and the growth [9] was 12.2% (inactive). The growth [10] was -6.74% (active).
With O=C(CSc1nnc(-c2ccc(Cl)cc2)o1)Nc1ccc(C(=O)/C=C/c2ccccc2)cc1 the growth [1] was 101% (inactive), the growth [2] was 99.3% (inactive) and the growth [3] was 106% (inactive). The growth [4] was 99.1% (inactive), the growth [5] was 112% (inactive) and the growth [6] was 103% (inactive). The growth [7] was 105% (inactive), the growth [8] was 106% (inactive) and the growth [9] was 101% (inactive). For the same molecule, the growth [10] was 96% (inactive).
For Oc1ccc(O)c(-[n+]2ccccc2)c1, the growth [1] was 108% (inactive), the growth [2] was 107% (inactive) and the growth [3] was 112% (inactive). The growth [4] was 110% (inactive), the growth [5] was 106% (inactive) and the growth [6] was 102% (inactive). For the same molecule, the growth [7] was 110% (inactive), the growth [8] was 108% (inactive) and the growth [9] was 95.1% (inactive). The growth [10] was 103% (inactive).
For Cc1[nH]c2ccc(F)cc2c1CCNC(=O)C1CCN(C(=O)c2ccc(-c3ccccc3)cc2)CC1, the growth [1] was 68.8% (inactive), the growth [2] was 17.3% (inactive) and the growth [3] was 63.6% (inactive). For the same molecule, the growth [4] was 62.7% (inactive), the growth [5] was 54.5% (inactive) and the growth [6] was 60.4% (inactive). The growth [7] was 37.6% (inactive), the growth [8] was 66.8% (inactive) and the growth [9] was 58.1% (inactive). For the same molecule, the growth [10] was 40.8% (inactive).

Source: PubChem BioAssay (NCI)
